This is part of a sample that, as a whole, favours compounds with a hit. Of some 83,000 tested, about 20% had one in any assay.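 Plates (96-well) were seeded with cells, treated with compound at one concentration, and incubated for 48 hours before percent growth was determined.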 Values without a mark were called inactive. The source made the active and inactive calls. Rule for the calls: active = growth percent below 10; inactive = the rest.

This test concerns MDA-MB-468 breast. Nature of the test: NCI-60 one-dose screen, 48 h (100 = growth as untreated, 0 = no growth, -100 = all killed). The following applies: 10 µM unless noted.
For the compound `O=C(Nc1ncc(Cc2cccc(C(F)(F)F)c2)s1)C1COc2ccccc2O1` (stereo not given), the growth is 77.4%.
The result for `Cc1cc(C(=O)c2ccc(Cl)cc2)ccc1O` reads 96.1%; that for `O=c1[nH]c(Cl)nc2c1cnn2-c1ccccc1`, 101%; that for `O=[N+]([O-])c1ccc(-c2nc(-c3ccccc3)c(-c3ccccc3)n2-c2ccccc2)cc1`, 2.29% (active).
The result for `O=C(Nc1ccc(F)cc1F)c1cc(I)ccc1O` reads -1.05% (active).
To `COC(=O)[C@]12CC[C@@H](C)[C@H](C)[C@@H]1C1=CC[C@@H]3[C@@]4(C)C(C=O)=C[C@@](C)(COC(=O)c5ccco5)[C@@H]4C(=O)C[C@@]3(C)[C@]1(C)CC2` belongs 9.8% (active); to `C=C1CCC2C3(C)COC(c4ccc(SC)cc4)OC3CCC2(C)C1C/C=C1/C(=O)OCC1O` (stereo not given), 77.4%.
`COc1ccc(/C=C2\CN(Cc3cn(CCCNc4ccnc5cc(Cl)ccc45)nn3)C/C(=C\c3ccc(OC)cc3)C2=O)cc1`: the growth was 57.5%.
The result for `O=C(O)C1CCCCN1c1nc(Cl)nc(Cl)n1` (stereo not given) reads 102%; that for `Oc1ccccc1/C=N/Nc1nc(N/N=C/c2ccccc2O)nc(N2CCOCC2)n1`, 39.2%; that for `OC(c1cc2ccc(C(F)(F)F)cc2c2cc(C(F)(F)F)ccc12)C1CCCCN1` (stereo not given), -74% (active).
For the compound `OCCN1CCN(CC/C=C2/c3ccccc3Sc3ccc(C(F)(F)F)cc32)CC1`, the growth was 68.4%.
The result for `CN1CCN(Cc2ccc(NC(=O)c3cncc(C#Cc4c(N)ncc5cc(F)ccc45)c3)cc2C(F)(F)F)CC1` reads 55.6%.
`Cc1cc(Nc2ncnc3ccc(NC4=NC(C)(C)CO4)cc23)ccc1Oc1ccn2ncnc2c1`: the growth was -60.6% (active).
Regarding `COc1ccc(-n2cnc3c(sc4ncc(Cl)cc43)c2=O)cc1`, the growth was 93.1%.
The result for `COC(=O)[C@H](CC(C)C)NC(=O)NC(=O)NC(=O)CI` reads 75.9%; that for `CC(=O)Nc1ccc(S(=O)(=O)Cl)cc1`, 95%.
As to `CCCCNC(=O)Oc1ccc(/C(=C(/C)Cc2ccc(OC)cc2)c2ccc(OCCN(CC)CC)cc2)cc1`, the growth is 76.3%.
The result for `Nc1ccccc1C(=O)Nc1ccc(Cl)cc1Cl` reads 94.5%.
The result for `CC/C=C1/C(=O)C=C[C@@H]1C/C=C\CCCC(=O)OC` reads 77.6%; that for `COc1ccc(-c2ncc(-c3ccccc3)[nH]2)cc1OC`, 89.1%; that for `Cc1ccc(OCCOCCOCCOCCOCCOc2ccc(C)n(O)c2=S)c(=S)n1O`, -22.8% (active).
The result for `Cc1cc(-c2ccc(Cl)cc2)n(Cc2nnc(SCC(=O)Nc3ccc(S(N)(=O)=O)cc3)n2-c2ccc([N+](=O)[O-])cc2)n1` reads 78.6%; that for `O=c1[nH]c(-c2cccc(F)c2)cc2cc(F)ccc12`, 33.2%.
With `O=S(=O)(Oc1ccc(-c2cn3ccoc3n2)cc1)C1CCCCC1`, the growth is 92.3%.
The result for `CCN(C(=O)CN1CCN(c2cc3c(cc2F)c(=O)c(C(=O)O)cn3CC)CC1)c1nc(-c2ccccc2)cs1` reads -7.7% (active); that for `O=C(CI)OCC(COC(=O)CI)OC(=O)CI`, 51.6%; that for `CN(C)CCOc1cccc(-c2nc3sccn3c2-c2ccnc(S(C)(=O)=O)n2)c1`, 92%.
`O=C1c2c(c3c4ccccc4[nH]c3c3ccc4ccccc4c23)C(=O)N1CCN1CCCCC1`: the growth is -0.798% (active).
Turning to `COC(=O)c1ccc(NC(N)=NCCC(C)(C)c2ccc(C(F)(F)F)cc2)nc1`, the growth is -14.2% (active).
In the case of `CCCCNC(=O)Oc1ccc(/C(=C(\C)c2ccc(Cl)cc2)c2ccc(OCCN(CC)CC)cc2)cc1`, the growth is 71.8%.
The result for `Cc1cn(C2CCCCC2)c(=O)[nH]c1=O` reads 105%; that for `CC(=O)c1cccc(Nc2ncnc3ccc(NC(=O)c4ccco4)cc23)c1`, 60.2%; that for `CN1CCN(c2nc3scc(-c4ccccc4)c3c(=O)[nH]2)CC1`, 98.1%.
On to `CCOC(=O)c1cc(N)nc2ccccc12`, for which the growth is 106%.
To `CN(C)c1ncnc2c1cnn2C` belongs 106%.
To `COc1cc(/C=C/C(=O)c2cc(-c3ccc(C(F)(F)F)cc3)ccc2O)cc(OC)c1OC` belongs 57.9%.
With `NCCN1CCN(c2nccc(-c3ccc4ccccc4c3)n2)CC1`, the growth was 56.2%.
The result for `COc1cc(C)ccc1C(=O)c1ccc(C)cc1OC` reads -20.3% (active); that for `N/C(=N\O)c1cn(C2OC(CO)C(O)C2O)c2ncnc(N)c12` (stereo not given), -23.4% (active).

The values above are taken from PubChem BioAssay (NCI).
